Inconclusive results are not listed. Entries that show only a call come without a potency. The source made the active and inactive calls. Calls follow the shape of the full dose curve.
target: Estrogen receptor (Homo sapiens) (UniProt P03372); test: qHTS assay for small molecule agonists of estrogen receptor alpha signaling (AID 588514); settings: ER-alpha-UAS-bla HEK293, beta-lactamase ratio, 18 h; series mostly up to 76.8 µM; also: nearly all actives have a fitted effect of over 70% in size
Excerpt: NIH Chemical Genomics Center [NCGC]
U.S. Environmental Protection Agency [EPA]
National Institutes of Environmental Health Sciences [NIEHS]
National Toxicology Program [NTP]
Estrogen receptor alpha (ER-alpha) is an important member of nuclear hormone receptors. ER-alpha plays important role in breast cancer as well as in other women's health issues. The majority of breast cancers is estrogen receptor (ER) positive and depends on estrogen for growth. There is also growing concern for some of environmental chemicals which may contribute the increasing the incidence of breast cancer. Therefore, it is important to understand the effect of environmental chemicals in ER-alpha signaling pathway.
NCGC Assay Protocol Summary
Using a beta-lactamase reporter-gene under control of the ER response element, a cell-based assay [ER-alpha-UAS-bla GripTiteTM cell-Based Assay from Invitrogen] was used to measure ER-alpha signaling pathway in agonist mode. ER-alpha-UAS-bla-GripTite HEK 293 cells were used with assay medium containing 2% charcoal/dextran treated FBS, 0.1 mM NEAA and 1 mM sodium pyruvate. Cells were cultured in this assay medium overnight in the flasks before the assay. The assay was performed in clear bottom black Greiner 1536-well plates. 17-beta-estradiol was used as a positive control in the screen. Library compounds were measured for their ability to either stimulate the reporter gene activity. Compounds were screened in a titration series in 1536-well format. […] Data was normalized relative to 17-beta-estradiol control (20 nM, 100%), and DMSO only wells (basal, 0%). Concentration-response titration points for each compound were fitted to the Hill equation yielding concentrations of half-maximal stimulation (EC50) and maximal response (efficacy) values.
qHTS protocol for ER-alpha beta-lactamase assay in agonist mode
[Step] [Parameter] [Value] [Description]
1. Reagent; 6 uL; 5000 cells/well
2. Incubation; 37 C for 4 hrs
4. Controls (17-beta-estradiol); 23 nL
- Dose response, start 1uM, 1:3 dilutions with duplicates
- Two columns with 20 and 0.5 nM (final) concentration.
5. Incubation; 37 C for 18 hrs
6. Detection reagent; 1 uL of CCF4-dye
7. Incubation; RT for 2 hrs
8. Detection; Fluorescence; Envision plate reader or Acumen plate reader

Chain of Estrogen receptor (Homo sapiens) (P03372 whole entry, looked up): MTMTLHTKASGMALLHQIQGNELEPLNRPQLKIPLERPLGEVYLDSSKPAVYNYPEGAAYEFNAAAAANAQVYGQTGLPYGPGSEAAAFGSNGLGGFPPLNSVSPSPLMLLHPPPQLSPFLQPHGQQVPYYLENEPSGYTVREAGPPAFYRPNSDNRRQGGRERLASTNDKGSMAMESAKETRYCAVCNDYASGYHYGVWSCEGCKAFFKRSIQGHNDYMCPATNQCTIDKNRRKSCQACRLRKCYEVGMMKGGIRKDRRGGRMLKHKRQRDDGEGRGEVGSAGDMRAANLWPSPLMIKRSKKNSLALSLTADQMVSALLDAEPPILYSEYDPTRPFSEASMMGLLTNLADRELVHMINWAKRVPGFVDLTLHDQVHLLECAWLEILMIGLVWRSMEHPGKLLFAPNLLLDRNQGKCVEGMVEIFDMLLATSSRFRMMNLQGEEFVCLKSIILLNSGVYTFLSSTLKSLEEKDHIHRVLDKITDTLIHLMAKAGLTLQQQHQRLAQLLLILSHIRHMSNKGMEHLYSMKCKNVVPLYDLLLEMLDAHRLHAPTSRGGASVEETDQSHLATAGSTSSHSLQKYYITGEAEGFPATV

Q: CC1(C)C(C=C(Cl)Cl)C1C(=O)OCc1cccc(Oc2ccccc2)c1 (stereo not drawn) was tested. Which Potency did it give?
A: inactive

Q: How did the Potency turn out when O=C(O)CCC(=O)C(=O)O was run?
A: inactive

Q: For CC1=C2[C@@H]([C@H](C)CC[C@H]2/C=C(\C)C(=O)O)[C@H](O)C1, which Potency is on record?
A: inactive

Q: For CC1=C(/C=C/C(C)=C/C=C/C(C)=C/CO)C(C)(C)CCC1, which Potency is on record?
A: 3.16 µM (active)

Q: How did the Potency turn out when CCCCCCCC/C=C\CCCCCCCC(=O)O was run?
A: inactive

Q: With CCOC(C)=O as the compound, how does the Potency read?
A: inactive

Q: With CCCCCCCC(=O)O as the compound, how does the Potency read?
A: inactive

Q: Which Potency does the source give for O=CCCCC=O here?
A: inactive

Q: For CCOc1ccc2c(c1)C(C)=CC(C)(C)N2, which Potency is on record?
A: inactive

Q: Which Potency does the source give for CC1=CCC(C(C)(C)O)CC1 (stereo not drawn) here?
A: inactive

Q: With CCCCC/C=C\C/C=C\CCCCCCCC(=O)O as the compound, how does the Potency read?
A: inactive

Q: With CC(C)=O as the compound, how does the Potency read?
A: inactive

Q: With CC(O)CO (stereo not drawn) as the compound, how does the Potency read?
A: inactive

From PubChem BioAssay (NCATS)
